# Six1-Eya2 blk: qHTS Assay for Inhibitors of the Six1/Eya2 Interaction. Homeobox protein SIX1 (Homo sapiens) + Protein phosphatase EYA2 (Homo sapiens), …. AlphaScreen GST-Six1/His-Eya2 binding, biochemical; active compounds read low. activity change, % (test concentration not listed). actives 0.56% (n = 360,000)
#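 Homogeneous AlphaScreen proximity assay pairing GST-Six1 with His-tagged Eya2 (added as 5X mix: 250 nM and 500 nM) in 50 mM Tris pH 8.0, 300 mM NaCl, 1 mM TCEP. Glutathione donor and nickel acceptor beads; 1 h, 37 °C, dark.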
# hERG WT inh: qHTS for Inhibitors of KCHN2 3.1: Wildtype qHTS; AID 720551, 2013; Voltage-gated inwardly rectifying potassium channel KCNH2 (Homo sapiens), Q12809; U2OS, BacMam KCNH2, thallium flux FluxOr; active compounds read low; actives 0.37% (n = 340,000); activity change, % at 1.84 µM;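 active = maximum activity change below -70%; inconclusive = maximum activity change between -70% and -50%; inactive = maximum activity change above -50%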
# Target sequence (Q12809 whole entry, looked up): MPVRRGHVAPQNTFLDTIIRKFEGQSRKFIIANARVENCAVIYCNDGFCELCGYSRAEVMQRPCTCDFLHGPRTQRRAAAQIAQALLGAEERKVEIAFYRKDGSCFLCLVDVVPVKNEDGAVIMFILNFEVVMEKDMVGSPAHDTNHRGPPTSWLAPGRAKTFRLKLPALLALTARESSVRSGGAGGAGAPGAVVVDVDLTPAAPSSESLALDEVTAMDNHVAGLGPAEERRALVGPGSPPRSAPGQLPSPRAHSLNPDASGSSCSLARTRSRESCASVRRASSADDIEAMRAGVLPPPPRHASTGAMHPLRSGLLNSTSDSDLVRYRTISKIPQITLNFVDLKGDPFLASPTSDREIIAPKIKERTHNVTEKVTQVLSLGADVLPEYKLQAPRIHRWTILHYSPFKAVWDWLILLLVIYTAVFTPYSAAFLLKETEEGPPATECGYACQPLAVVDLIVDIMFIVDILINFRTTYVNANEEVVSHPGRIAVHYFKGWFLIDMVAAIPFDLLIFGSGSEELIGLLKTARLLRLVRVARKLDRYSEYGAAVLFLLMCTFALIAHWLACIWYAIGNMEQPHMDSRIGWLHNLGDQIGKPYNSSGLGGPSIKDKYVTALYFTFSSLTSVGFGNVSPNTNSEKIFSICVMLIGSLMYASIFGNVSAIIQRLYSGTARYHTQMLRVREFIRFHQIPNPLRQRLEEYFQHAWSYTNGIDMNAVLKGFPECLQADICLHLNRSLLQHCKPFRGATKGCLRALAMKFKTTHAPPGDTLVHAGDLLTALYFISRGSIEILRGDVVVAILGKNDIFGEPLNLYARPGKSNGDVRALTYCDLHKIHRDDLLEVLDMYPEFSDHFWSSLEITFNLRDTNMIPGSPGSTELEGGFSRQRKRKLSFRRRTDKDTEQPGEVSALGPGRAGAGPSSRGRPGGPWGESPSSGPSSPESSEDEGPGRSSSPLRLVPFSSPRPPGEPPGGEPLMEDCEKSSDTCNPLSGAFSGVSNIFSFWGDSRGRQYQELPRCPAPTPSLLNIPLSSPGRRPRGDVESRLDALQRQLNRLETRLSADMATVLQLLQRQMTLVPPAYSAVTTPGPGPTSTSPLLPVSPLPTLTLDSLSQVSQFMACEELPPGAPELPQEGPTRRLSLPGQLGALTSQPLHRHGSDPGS
#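 U2OS cells transduced with wild-type KCNH2 virus are loaded with FluxOr dye for 45 min, and thallium flux is measured in kinetic reads before and after stimulation buffer. Rate constants are normalized to DMSO controls.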
# CtBP-E1A inh: qHTS Assay for Inhibitors of the CtBP/E1A Interaction; AlphaScreen GST-E1A/His-CtBP binding, 1536-well; active compounds read low; CtBP / adenovirus E1A interaction (AlphaScreen); AID 651724, 2012; activity change, % (test concentration not listed); actives 0.49% (n = 340,000)
#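 AlphaScreen with 125 nM GST-E1A and 125 nM His-CtBP (5X stocks) in Tris pH 8.0, 300 mM NaCl, BSA, Tween 20, TCEP. Compounds preincubated 2 h at 37 deg C, then glutathione donor/nickel acceptor beads added for 1 h at 37 deg C in dark.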
# JMJD2E inh: qHTS Assay for Inhibitors of Human Jumonji Domain Containing 2E (JMJD2E); JMJD2E catalytic domain, FDH-coupled NADH fluorescence (FDH is formaldehyde dehydrogenase); Potency, µM (doses to about 57.1 µM), inactives show at the highest dose activity change, negative = inhibition, most hits filed as inhibitors; actives 1.6% (n = 230,000); AID 2147, 2009; active = well fitted inhibition curve with a large enough effect, not every such curve was filed as active; inconclusive = small, poorly fitted or top-dose-only effect, or another doubt; inactive = no such curve, though single readings can be large or run the other way;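 note: potency is the fitted concentration of half-maximal effect; 0% = wells with enzyme and -100% = buffer wells without enzyme; nearly all actives have a fitted effect of over 50% in size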
# KCNH2 3.1 block: qHTS for Inhibitors of KCHN2 3.1: Mutant qHTS. activity change, % (tested at about 1.8 µM). U2OS KCNH2 3.1, thallium flux FluxOr; active compounds read low. Potassium voltage-gated channel subfamily H member 2, brain isoform KCNH2 3.1 (human). actives 0.95% (n = 340,000);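 active = maximum activity change below -70%; inconclusive = maximum activity change from -70% to -50%; inactive = maximum activity change above -50%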;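 note: thallium influx rate constant from kinetic fluorescence after stimulation buffer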
#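 Channel expression came from 3.1 mutant virus (1.77 x 10^8 /mL) applied to suspended U2OS cells for 4 h. Flux was tracked with FluxOr dye plus Red40 quencher, and kinetic rate constants normalized to controls.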
# * = called active by the depositor; ? = inconclusive; · = not tested or not shown; [ ] = remark or other dose. Most compounds without a hit are left out; they make up all but 2% or so of the library. Cut-off read from the data, not from the text of the source, unless noted: active = activity change below about -65%; inconclusive = mostly about -30% to -63%; inactive = weaker than that. Unless noted, % is set by controls: 0 for no effect and ±100 for the full control effect.
SMILES,Six1-Eya2 blk,hERG WT inh,CtBP-E1A inh,JMJD2E inh,KCNH2 3.1 block
O=C(c1ccccc1F)N1CCN(c2ccc([N+](=O)[O-])c3ncccc23)CC1,-15,26,-2,3%,-2
Cn1c(=O)c2cc(S(=O)(=O)NCCC(=O)NCc3ccccc3Cl)ccc2n(C)c1=O,-69*,-8,-81*,-6%,2
O=C(O)c1ccc(Nc2nc(-c3cccnc3)cs2)cc1,-15,24,-13,·,5
NC(Cc1cnc[nH]1)c1csc(Nc2ccc(C(F)(F)F)cn2)n1 (stereo unspecified),-90*,·,-92*,·,·
O=C(N/N=C/c1ccc2c(c1)OCO2)c1ccc2c(c1)OCCO2,-17,3,-14,?,2
COc1ccc(-c2cc(C)no2)cc1S(=O)(=O)N1CCN(c2ccc([N+](=O)[O-])cc2)CC1,-3,-78*,-5,·,-106*
CCCn1c(N)c(N(CCOC)C(=O)COC(=O)c2ccccc2NCCO)c(=O)[nH]c1=O,-9,-6,1,·,-192*
O=C(CNC(=O)C(c1ccccc1)c1ccccc1)N/N=C\c1cccc(O)c1,1,-2,-5,2%,12
CCN1C(=O)C(=CC=CN(C)c2ccccc2)SC1=S,-28,-72*,-8,·,-46
N#Cc1c(SCC(=O)Nc2ccc(C(F)(F)F)cc2)sc2c(O)cc(=O)[nH]c12,-2,3,-5,·,-7
COc1cc(N)c(Cl)cc1C(=O)N[C@H]1CCN(CCCOc2ccc(F)cc2)C[C@H]1OC,-1,-70*,-2,-9%[25.5 µM],-84*
COc1ccc(C(CNC(=O)c2ccc(NS(=O)(=O)c3ccccc3)cc2)N2CCOCC2)cc1 (stereo unspecified),-4,3,1,·,0
C[n+]1ccccc1/C=N/O,3,-34,0,0%,-17
O=C1OCC2OC(O)C(O)C(O)C2OC(=O)c2cc(O)c(O)c(O)c2-c2c(O)c(O)c3oc(=O)c4c(c(O)c(O)c5oc(=O)c2c3c54)-c2c1cc(O)c(O)c2O (stereo unspecified),·,·,·,0.56µM*,·
CCc1nccn1Cc1cc(C=O)ccc1OC,-14,4,7,-18%,-2
CC1Cc2ccccc2N1S(=O)(=O)c1cccc(C(=O)N2CCN(c3ncccn3)CC2)c1 (stereo unspecified),-11,32,-14,-17%,-22
CC1CCN(CC(=O)Nc2ccccc2C(=O)NC2CC2)CC1,0,5,10,·,-23
O=C(C1=C[C@H](c2ccccc2)C[C@H](OCc2ccc(CO)cc2)O1)N1CCN(Cc2ccccc2)CC1,-7,15,-9,20µM*,-45
Cc1cc(C)c2c(n1)sc1c(O)cc(=O)[nH]c12,-71*,-19,-15,?,6
Cc1cc(C)c(NC(=O)CN(C)C(=O)C2CC(=O)N(c3cccc4ccccc34)C2)c(C)c1 (stereo unspecified),13,18,-11,·,-4
Cc1cnc(C(=O)Nc2ccccc2-n2cccc2)cn1,-4,-2,-4,-1%,2
O=C(NC1c2ccccc2Oc2ccccc21)c1ccc([N+](=O)[O-])cc1,8,?,0,·,-100*
CCOc1ccccc1N(CC(=O)Nc1ccc(OC)c(OC)c1)S(=O)(=O)c1ccccc1,-5,1,-6,·,-7
O=C(Nc1cccc(-c2csc(Nc3cccc(C(F)(F)F)c3)n2)c1)c1ccccc1,5,-6,-2,-3%,-8
CN1/C(=C\C(=O)COC(=O)c2nccnc2N)C(C)(C)c2ccccc21,23,6,1,·,1
SMILES,Six1-Eya2 blk,hERG WT inh,CtBP-E1A inh,JMJD2E inh,KCNH2 3.1 block
C=CCN1CCc2c(cc(O)c(O)c2Br)[C@@H](c2ccccc2)C1,5,-2,1,14µM*,-9
COc1ccccc1/C=C/C(=O)NCC(=O)N/N=C/c1cc(Br)ccc1OC,?,4,?,?,2
COCc1c(Br)c(C)[nH]c(=O)c1C#N,8,-6,2,?,-6
COc1ccc2nc(SCC(=O)Nc3ccc(S(=O)(=O)Nc4onc(C)c4C)cc3)[nH]c2c1,?,-20,?,-1%,-19
CCCN1C/C(=C/c2ccc3c(c2)OCO3)C(=O)/C(=C/c2ccc3c(c2)OCO3)C1,-7,-4,2,10µM*,-36
Cc1ccc(NS(=O)(=O)c2ccc(-c3cnc(C4CC4)o3)cc2)c(C)c1,-4,-16,·,·,5
O=C(Nc1nc(-c2nc3ccccc3s2)cs1)C1COc2ccccc2O1 (stereo unspecified),-14,-6,-2,?,-83*
O=C(O)c1cc(O)c2c(c1)C(=O)c1cccc(O)c1C2=O,-73*,-8,-84*,28µM*,-12
Cc1noc(C)c1S(=O)(=O)N(C)C[C@H]1Oc2c(NC(=O)Nc3ccccc3)cccc2C(=O)N([C@H](C)CO)C[C@@H]1C,11,-124*,7,·,10
Cc1ccccc1Cn1nc(C)c(NC(=O)C2c3ccccc3Oc3ccccc32)c1C,1,-6,7,7%,-10
CS(=O)(=O)NNC(=O)C1Cc2c(ccc3ccccc23)O1 (stereo unspecified),2,-3,·,·,5
NC(=S)N/N=C/c1ccccc1OC(=O)/C=C/c1ccccc1,?,8,-93*,·,-14
COC(=O)c1c(C)[nH]c(C=O)c1-c1ccccc1,2,-6,-12,-9%,5
O=[N+]([O-])c1ccc2c(OCc3nnc(-c4ccccc4Br)o3)ncnc2c1,-70*,0,-85*,-5%,-8
O=C(Nc1c(C(=O)N2CCN(c3ccccn3)CC2)oc2ccccc12)c1ccc([N+](=O)[O-])cc1,-3,?,3,·,-105*
NCc1csc(Nc2ncccn2)n1,-73*,·,-81*,·,·
O=C(CO/N=C/c1ccc(OC(F)F)cc1)NCc1cccs1,1,-16,-4,1%,-80*
Cc1noc(C)c1C(=O)Nc1nc(-c2cc(F)ccc2F)cs1,4,-1,-1,·,-135*
Nc1ccc(CSc2ccc(Cl)cc2)c(Cl)c1,5,12,23,·,-102*
O=C(Cn1cc2c(n1)CCCCC2)Nc1ccccc1Cl,-2,1,7,6%,28
Cc1cccc(C)c1OCCNC(=O)c1ccc2ccccc2n1,14,-3,·,-2%,-89*
Cc1ccnc(NCc2cccc3ccccc23)c1,-4,-5,-3,·,-8
Cc1ccc(S(=O)(=O)N2CC3(O)CN(C(=O)OC(C)C)N(C(=O)OC(C)C)CC3(OC(=O)NCC3CCCCC3)C2)cc1 (stereo unspecified),-1,1,5,·,2
S=C(Nc1ccccc1)N1CCN(c2ccc(N3CCOCC3)nn2)CC1,10,-5,4,?,1
CC(=O)Nc1ccc(Cl)cc1C(=O)c1ccc[nH]1,1,-2,1,·,-2
